Only some compounds are listed: those with a hit (about 0.97% of all), similar ones and a draw of the others.
TLR4 MyD88 comp: inhibitors of human TLR4-MyD88 binding; O00206+Q99836; HeLa CL3-4 TLR4/MyD88 BLA complementation, FRET ratio; inhibition, % at 8.4 µM; 200,000 compounds, 0.18% hits; in the data active = inhibition above about 25%;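 note: 0% = vehicle and 100% = reference inhibitor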
Beta2AR agonist: agonists of human beta-2 adrenergic receptor inducing internalization; P07550; Am2.2-beta2AR cells, FAP receptor internalization, flow cytometry; response, % (concentration not given with the values); 340,000 compounds, 0.43% hits; AID 504454;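 active = response above a set limit, near 3 SD of response in nonfluorescent compounds, cut at about 42% in these data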
Target sequence (P07550 whole entry, looked up): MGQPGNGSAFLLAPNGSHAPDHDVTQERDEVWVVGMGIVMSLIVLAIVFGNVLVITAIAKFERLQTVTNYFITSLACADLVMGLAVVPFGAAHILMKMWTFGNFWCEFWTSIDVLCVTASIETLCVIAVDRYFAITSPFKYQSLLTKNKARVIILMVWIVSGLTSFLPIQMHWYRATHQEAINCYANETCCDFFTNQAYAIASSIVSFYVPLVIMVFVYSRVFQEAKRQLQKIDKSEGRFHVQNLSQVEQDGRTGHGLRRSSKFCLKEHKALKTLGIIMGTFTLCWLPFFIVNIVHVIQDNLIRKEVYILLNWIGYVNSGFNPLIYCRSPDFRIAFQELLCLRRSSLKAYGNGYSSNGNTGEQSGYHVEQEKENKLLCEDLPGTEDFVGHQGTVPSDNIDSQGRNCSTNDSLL
A1 inh: inhibitors of the anti-apoptotic protein A1, read as caspase activation; MEF A1-2A-BIM cells, Caspase-Glo 3/7 luminescence, 3 h; percent of clofoctol response, vehicle zero; caspase activation, % (concentration not given with the values); 330,000 compounds, 0.066% hits; AID 2462;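 active = over half of replicate activation scores above 10%, or exactly half above 10 with the replicate mean above 10; inconclusive = replicate mean below 10 yet half the replicates above 10; inactive = over half of replicates below 10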
NOD2-RIPK2 inh: NOD2-RIPK2 protein interaction inhibition | inhibition, % at 4.98 µM | O43353 | CHO BLA complementation NOD2-RIPK2, CCF4 ratio | 360,000 compounds, 0.38% hits; in the data active = inhibition above about 21%;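 note: 0% = vehicle only and 100% = reference blocker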
TLR9-MyD88 block: TLR9-MyD88 interaction inhibition; inhibition, % at 4.98 µM; Q9NR96+Q99836; CHO BLA complementation TLR9-MyD88, CCF4 FRET ratio; 340,000 compounds, 0.21% hits;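 active = inhibition above the mean over all tested compounds plus 3 SD, cut at about 21% in these data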;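 note: 0% = DMSO only wells and 100% = clavulanate BLA inhibitor control wells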
NTR1 agonist: NTR1 (human) agonism; AID 493036; activation, % at 20 µM; 330,000 compounds, 0.17% hits; NTR1-U2OS beta-arrestin-GFP spot imaging, agonist mode; P30989;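 active = activation at or above 40% of the spot to cytoplasm intensity ratio, with at least 20 cells analyzed; inconclusive = wells under 20 cells, flagged as cytotoxic or low count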;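 note: 0% = DMSO without peptide and 100% = 100 nM NTR1 peptide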
NTR1 ag confirm: confirmation of agonists of human NTR1 | shares compounds with NTR1 agonist | NTR1-U2OS beta-arrestin-GFP translocation imaging | activation, % at 20 µM | 480 compounds, 38% hits | AID 504550;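 active = mean activation at 20 µM of at least 40%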;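 note: 0% = DMSO without peptide and 100% = 100 nM NTR1 peptide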
The depositor's hits bear a star; u = inconclusive; x = not tested or not shown.

SMILES	TLR4 MyD88 comp	Beta2AR agonist	A1 inh	NOD2-RIPK2 inh	TLR9-MyD88 block	NTR1 agonist	NTR1 ag confirm
COc1ccc(S(=O)(=O)NCCc2cn3nc(C)c(C)nc3n2)cc1	x	-1	0	6	-1	0	x
COC(=O)COc1ccc(/C=N/NC(=O)CN(c2ccccc2OC)S(=O)(=O)c2ccccc2)cc1	x	24	2	1	-6	75*	76*
COCCn1c(C)cc(/C=C2\NC(=S)N(C)C2=O)c1C	-8	1	1	-15	2	-1	x
Cc1ccccc1NS(=O)(=O)c1cccc2nonc12	x	5	1	-7	-14	1	x
CO/N=C(\c1nonc1N)N1CCN(c2ccc(Cl)cc2[N+](=O)[O-])CC1	3	-13	0	9	-1	58*	36
O=c1c(/C=N/Nc2ccccc2)c(Sc2nnnn2-c2ccccc2)nc2ccccn12	7	-307	x	6	2	x	x
CN(c1ccccc1)c1nc(N)c([N+](=O)[O-])c(Nc2cccc(F)c2)n1	x	10	u	5	1	44*	37
O=C(Nc1cccc(C(F)(F)F)c1)c1ccc2nc(N3C(=O)CCC3=O)sc2c1	2	8	1	-2	-7	4	x
CCOc1cc(/C=C2/C(=O)ON=C2C)ccc1OCc1ccccc1	9	x	0	x	x	48*	54*
O=C(N/N=C/c1ccco1)C1CC1c1ccccc1 (stereo not given)	7	4	-1	-5	-1	-1	x
CNc1nc(Cl)nc2c1ncn2-c1ccccc1	x	-6	x	-4	1	x	x
CCOc1ccc(C(=O)Nc2nnc(NC(=S)Nc3ccccc3)s2)cc1	-2	103*	-2	10	4	61*	46*
O=C(CN(C(=O)CCC(=O)Nc1nccs1)c1ccc(F)cc1)NCc1ccc(F)cc1	x	-7	0	-16	0	1	x
O=C(N/N=C/c1ccc(C(=O)O)cc1)C1=NNC(c2ccccc2)(c2ccccc2)C1	-6	-2	0	-20	3	0	x
Cc1cccc(Nc2nc(N)c([N+](=O)[O-])c(N3CC(C)CC(C)C3)n2)c1 (stereo not given)	-2	4	1	-8	7	46*	36
Cc1ccnc(Nc2nc(-c3ccc(F)cc3)cs2)c1	x	10	-2	-11	0	49*	3
Cc1cc2c3c(c1)C(C)(c1ccccc1)CC(C)(C)N3C(=O)C21C(C#N)=C(N)OC2=C1C(=O)CC(C)(C)C2 (stereo not given)	6	17	0	12	-1	40*	42*
CCOC(=O)c1c(NC(C)=O)sc2c(OCC(O)CN(CC)CC)c(Br)ccc12 (stereo not given)	-3	19	0	0	-2	53*	47*
O=C(c1cc2ccccc2o1)N1CCC(N2CCC(C(=O)N3CCCC3)CC2)CC1	-10	0	0	4	0	-2	x
O=C(N/N=C/c1c[nH]c2ccccc12)C1CC1(c1ccccc1)c1ccccc1 (stereo not given)	-13	7	0	3	-3	54*	41*
CN1Cc2c(N3CCOCC3)nc3sc(C#N)c(N)c3c2CC1(C)C	x	3	0	1	-2	1	x
FC(F)(F)c1nc(-c2cccs2)ncc1-c1nnnn1-c1ccc(Cl)cc1	8	11	-1	-14	-2	57*	20
CSC[C@H]1CN(CCc2ccccc2)C(=O)[C@@H]1CC(=O)Nc1ccc(Br)cc1	x	x	x	0	-12	x	x
CN(C)S(=O)(=O)c1ccc(NC(=O)c2c(F)cccc2Cl)cc1	9	8	0	-2	8	49*	-5
CCOc1ccc(NC(=S)Nc2ccc(OCC)cc2)cc1	-13	5	0	-5	-4	-1	x
SMILES	TLR4 MyD88 comp	Beta2AR agonist	A1 inh	NOD2-RIPK2 inh	TLR9-MyD88 block	NTR1 agonist	NTR1 ag confirm
CCN(CC)S(=O)(=O)c1cccc(NC(=O)CC2CCCC2)c1	x	-6	1	-6	11	0	x
CC(C)(C)OC(=O)NCCCCCNC(=O)c1[nH]cnc1C(=O)N[C@@H](Cc1ccccc1)C(=O)OCc1ccccc1	-8	14	0	21	-4	53*	23
COc1ccccc1CNC(=O)CN1C(=O)NC(C)(c2ccc(C)cc2)C1=O (stereo not given)	x	14	-1	-9	3	47*	-2
CCC(C)NCc1ccc(C(=O)OC)o1 (stereo not given)	0	2	1	5	-3	-1	x
CCC(C(=O)Nc1nccs1)(C(F)(F)F)C(F)(F)F	-7	-1	0	-18	-2	1	x
COC(=O)c1cc(=O)n(Cc2cccs2)c(=Nc2ccc(F)cc2)s1	-9	32	0	0	-1	42*	36
CC(C)Cn1c(N)c(C(=O)CSc2cc(Cl)ccc2Cl)c(=O)n(C)c1=O	-10	x	0	x	x	48*	47*
CC(C)NCC(O)COCCOc1ccc(Cl)cc1 (stereo not given)	x	-2	0	-3	-3	-1	x
Cc1cc(C)c2c(c1)/C(=C/C(=O)c1ccc(Br)s1)C(=O)N2	0	65*	0	-6	2	58*	68*
CCCCCc1cc(=O)oc2c(C(CCN3CCCCC3)c3ccc(OC)cc3)c(OC)cc(OC)c12 (stereo not given)	x	17	3	11	-1	48*	61*
CC(C)(C)c1ccc(OCCOc2ccc(C(C)(C)C)cc2NC=O)c(NC=O)c1	x	19	-1	3	-13	43*	23
CCOC(=O)Cc1csc(NC(=O)C(C)Oc2ccc3c(C)cc(=O)oc3c2)n1 (stereo not given)	5	-4	0	-18	3	3	x
CCCCNc1c(-c2ccc(OC)c(Sc3ccc(OC)cc3)c2)nc2ccccn12	x	28	-1	-6	-8	56*	71*
COc1ccc(C)c2sc(N(CCN(C)C)C(=O)/C=C/c3cccs3)nc12	x	22	0	13	2	26	x
CC(C)(C)OC(=O)[C@H](Cc1ccccc1)NC(=O)c1nc[nH]c1C(=O)NC1CCN(C(=O)OC(C)(C)C)CC1	-15	6	0	-2	-7	45*	28
CCN(CC)S(=O)(=O)c1ccc2c(c1)[nH]c(=S)n2CC	5	6	-1	-13	-2	2	x
Cc1cc(NC(=O)CSc2c(C)[nH]c3ccccc23)no1	-11	6	0	4	6	1	x
O=C1/C(=C/c2cccnc2)Oc2cc(OS(=O)(=O)c3ccccc3)ccc21	5	31	-1	11	-9	42*	22
CCOC(=O)c1nc2sc(C)c(C)c2c(=O)[nH]1	-14	2	1	-8	-12	-2	x
O=C(NNC(=O)c1ccccc1-n1cccc1)c1ccc(F)cc1	-3	4	0	-13	0	1	x

Screening data deposited in PubChem BioAssay by several laboratories.
